Whole data set: some 16,000 sequences, median “rpm ratio (pull-down/input)” near 0.94, cut for the highest 2% near 1.7. The list comes from a sample in which the highest values are over-represented; it also holds similar and randomly drawn sequences.

The source of these data is publication PMC12820563, “FoxP3 forms a head-to-head dimer in vivo and stabilizes its multimerization on adjacent microsatellites”.

In the assay the target is T1, MBP-FoxP1dN (Mus musculus, UniProt P58462 326-579).
T1 sequence: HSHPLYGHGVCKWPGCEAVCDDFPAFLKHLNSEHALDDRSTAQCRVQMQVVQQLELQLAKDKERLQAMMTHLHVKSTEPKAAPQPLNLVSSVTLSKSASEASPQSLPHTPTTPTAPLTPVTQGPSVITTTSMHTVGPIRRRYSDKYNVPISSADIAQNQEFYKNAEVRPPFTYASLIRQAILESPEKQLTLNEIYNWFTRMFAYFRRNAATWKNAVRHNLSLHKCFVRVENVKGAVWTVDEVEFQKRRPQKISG
The assay can be described thus: PD-seq (MBP pull-down with sequencing); 20 mM Tris-HCl pH 7.5, 100 mM NaCl, 1.5 mM MgCl2, 0.4 uM protein, 0.1 uM dsDNA library, 30 min, room temperature, amylose pull-down; high values mean tight binding. Conditions: protein: recombinant; tags: His6-MBP; chain copies: 2; dsDNA, one strand shown. In short, it runs like this:
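Binding is given as reads-per-million enrichment, pull-down over input, with replicates pooled. The bait was an N-terminus-lacking mouse FoxP3 or FoxP1 fragment with a His6-MBP tag, expressed in E. coli and used at 0.4 µM with 0.1 µM Klenow-filled degenerate double-stranded DNA library for 30 min at room temperature in Tris pH 7.5 buffer with NaCl and MgCl2. Amylose resin pull-down with three washes was followed by proteinase K release, PCR barcoding and Illumina sequencing.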
With “GATGATTGTTCTCCCAGCTGATGAATTGTACAAATCGAGTAAACAAATTTTCCTAATCTTTCTGTTCAAGCGCCATCTAC”, the binding signal is 1.35 RPM ratio (pull-down/input).
As for “GATGATTGTTCTCCCAGCTGATGAATTGACAATATCGAGTAAACAAATTTTCCTAATCTTTCTGTTCAAGCGCCATCTAC”, the binding signal was 1.86 RPM ratio (pull-down/input).
“GATGATTGTTCTCCCAGCTGATGAATTGAGGTCCTCGAGTAAACAAATTTTCCTAATCTTTCTGTTCAAGCGCCATCTAC”: the binding signal was 0.772 RPM ratio (pull-down/input).
Take “GATGATTGTTCTCCCAGCTGATGAATTCCAAGCGTCGAGTAAACAAATTTTCCTAATCTTTCTGTTCAAGCGCCATCTAC”: the binding signal was 0.867 RPM ratio (pull-down/input).
“GATGATTGTTCTCCCAGCTGATGAATTCTCCCTCTCGAGTAAACAAATTTTCCTAATCTTTCTGTTCAAGCGCCATCTAC”: the binding signal is 0.869 RPM ratio (pull-down/input).
For the sequence “GATGATTGTTCTCCCAGCTGATGAATTATAAGTATCGAGTAAACAAATTTTCCTAATCTTTCTGTTCAAGCGCCATCTAC”, the binding signal is 1.19 RPM ratio (pull-down/input).
As for “GATGATTGTTCTCCCAGCTGATGAATTATCTGTGTCGAGTAAACAAATTTTCCTAATCTTTCTGTTCAAGCGCCATCTAC”, the binding signal is 1.03 RPM ratio (pull-down/input).
In the case of “GATGATTGTTCTCCCAGCTGATGAATTGTGTGTTTCGAGTAAACAAATTTTCCTAATCTTTCTGTTCAAGCGCCATCTAC”, the binding signal was 1.57 RPM ratio (pull-down/input).
For the sequence “GATGATTGTTCTCCCAGCTGATGAATTTGGTTGTTCGAGTAAACAAATTTTCCTAATCTTTCTGTTCAAGCGCCATCTAC”, the binding signal is 1.29 RPM ratio (pull-down/input).
As for “GATGATTGTTCTCCCAGCTGATGAATTCGGTAAATCGAGTAAACAAATTTTCCTAATCTTTCTGTTCAAGCGCCATCTAC”, the figure is 1.22 RPM ratio (pull-down/input); as for “GATGATTGTTCTCCCAGCTGATGAATTACAAGGTTCGAGTAAACAAATTTTCCTAATCTTTCTGTTCAAGCGCCATCTAC”, 1.09 RPM ratio (pull-down/input); as for “GATGATTGTTCTCCCAGCTGATGAATTCTGAATATCGAGTAAACAAATTTTCCTAATCTTTCTGTTCAAGCGCCATCTAC”, 0.974 RPM ratio (pull-down/input).
As for “GATGATTGTTCTCCCAGCTGATGAATTGCCGTCGTCGAGTAAACAAATTTTCCTAATCTTTCTGTTCAAGCGCCATCTAC”, the figure is 0.968 RPM ratio (pull-down/input); as for “GATGATTGTTCTCCCAGCTGATGAATTAAATAAATCGAGTAAACAAATTTTCCTAATCTTTCTGTTCAAGCGCCATCTAC”, 1.49 RPM ratio (pull-down/input); as for “GATGATTGTTCTCCCAGCTGATGAATTGGCCTTCTCGAGTAAACAAATTTTCCTAATCTTTCTGTTCAAGCGCCATCTAC”, 0.772 RPM ratio (pull-down/input).
As for “GATGATTGTTCTCCCAGCTGATGAATTATGTTTTTCGAGTAAACAAATTTTCCTAATCTTTCTGTTCAAGCGCCATCTAC”, the figure is 2.19 RPM ratio (pull-down/input); as for “GATGATTGTTCTCCCAGCTGATGAATTGTTATTATCGAGTAAACAAATTTTCCTAATCTTTCTGTTCAAGCGCCATCTAC”, 3.14 RPM ratio (pull-down/input).
Turning to “GATGATTGTTCTCCCAGCTGATGAATTATTTACCTCGAGTAAACAAATTTTCCTAATCTTTCTGTTCAAGCGCCATCTAC”, the binding signal was 1.86 RPM ratio (pull-down/input).
Regarding “GATGATTGTTCTCCCAGCTGATGAATTCATATTCTCGAGTAAACAAATTTTCCTAATCTTTCTGTTCAAGCGCCATCTAC”, the binding signal was 0.83 RPM ratio (pull-down/input).
As for “GATGATTGTTCTCCCAGCTGATGAATTGCCAATGTCGAGTAAACAAATTTTCCTAATCTTTCTGTTCAAGCGCCATCTAC”, the figure is 0.943 RPM ratio (pull-down/input); as for “GATGATTGTTCTCCCAGCTGATGAATTGTGTACATCGAGTAAACAAATTTTCCTAATCTTTCTGTTCAAGCGCCATCTAC”, 2 RPM ratio (pull-down/input); as for “GATGATTGTTCTCCCAGCTGATGAATTATTGGCTTCGAGTAAACAAATTTTCCTAATCTTTCTGTTCAAGCGCCATCTAC”, 1.1 RPM ratio (pull-down/input).
In the case of “GATGATTGTTCTCCCAGCTGATGAATTTGATGTTTCGAGTAAACAAATTTTCCTAATCTTTCTGTTCAAGCGCCATCTAC”, the binding signal was 1.16 RPM ratio (pull-down/input).
As for “GATGATTGTTCTCCCAGCTGATGAATTGGGTGCTTCGAGTAAACAAATTTTCCTAATCTTTCTGTTCAAGCGCCATCTAC”, the figure is 0.861 RPM ratio (pull-down/input); as for “GATGATTGTTCTCCCAGCTGATGAATTGTTGTTATCGAGTAAACAAATTTTCCTAATCTTTCTGTTCAAGCGCCATCTAC”, 2.91 RPM ratio (pull-down/input).
Consider “GATGATTGTTCTCCCAGCTGATGAATTTGTTTCGTCGAGTAAACAAATTTTCCTAATCTTTCTGTTCAAGCGCCATCTAC”, for which the binding signal is 1.3 RPM ratio (pull-down/input).
As to “GATGATTGTTCTCCCAGCTGATGAATTTCTGTGGTCGAGTAAACAAATTTTCCTAATCTTTCTGTTCAAGCGCCATCTAC”, the binding signal is 0.924 RPM ratio (pull-down/input).
As for “GATGATTGTTCTCCCAGCTGATGAATTGCTCGAGTCGAGTAAACAAATTTTCCTAATCTTTCTGTTCAAGCGCCATCTAC”, the figure is 0.899 RPM ratio (pull-down/input).
For the sequence “GATGATTGTTCTCCCAGCTGATGAATTATTATTGTCGAGTAAACAAATTTTCCTAATCTTTCTGTTCAAGCGCCATCTAC”, the binding signal was 3.2 RPM ratio (pull-down/input).
For “GATGATTGTTCTCCCAGCTGATGAATTACAAAATTCGAGTAAACAAATTTTCCTAATCTTTCTGTTCAAGCGCCATCTAC”, the binding signal is 1.37 RPM ratio (pull-down/input).
With “GATGATTGTTCTCCCAGCTGATGAATTAAGTCCTTCGAGTAAACAAATTTTCCTAATCTTTCTGTTCAAGCGCCATCTAC”, the binding signal was 0.887 RPM ratio (pull-down/input).
